# Assay results published in PubChem BioAssay AID588405 (Sanford-Burnham Center for Chemical Genomics, 2011).
# Among all 360,000 compounds or so, about 6,200 (1.7%) were called active. This excerpt belongs to a sample that is enriched for actives. A number with no mark means an inactive call.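 Rule for the calls: active = inhibition of at least 50% at 20 µM; inactive = the rest.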
# Assay: inhibition of PEG-3 promoter activity – cell-based, HeLa, luciferase luminescence, primary screen (AID 588405)
# Conditions: HeLa PEG-Prom luciferase reporter, overnight, at 20 µM, hits give high values
row,SMILES,inhibition
1,COc1ccc(Cl)cc1C=CC=Nc1ccc(S(N)(=O)=O)cc1,7.02%
2,CCOC(=O)C(C(=O)OCC)C(C#N)c1ccccc1 (configuration not stated),1.45%
3,CCC(=O)c1ccc(OC(=O)/C=C/c2cc(OC)c(OC)c(OC)c2)cc1,3.36%
4,Cc1cccc(C)c1Cn1c(C)c(C(=O)NCc2cccc(Cl)c2)sc1=O,0.34%
5,O=C1/C(=C\c2ccc(O)cc2)CCC1CNc1ccc(Cl)cc1 (configuration not stated),93.8% (active)
6,CN(C)C(=S)Nc1ccc(Br)cc1Cl,4.24%
7,O=c1c2ccccc2ncn1/N=C/c1ccccc1,-247%
8,Cc1cc(C(=O)COC(=O)CNC(=O)c2ccc(F)cc2)c(C)n1Cc1ccco1,-257%
9,Cc1ccc(S(=O)(=O)N2CC[C@H]3[C@@H](C2)C(=O)C[C@@H](c2ccccc2)N3S(=O)(=O)c2ccc(C)cc2)cc1,-19.4%
10,C[N+]1(CCNC(=O)/C=N/O)CCCCC1,17%
11,CNc1cc(-c2c(OC)cccc2OC)ncn1,-4.17%
12,Nc1cccc(S(=O)(=O)Nc2ccc(SC(F)F)cc2)c1,8.83%
13,COC(=O)c1ccc(CN2C(=O)C(Cc3ccccc3)ON=C2c2ncccc2C)o1 (configuration not stated),3.64%
14,CN1CCN(C2Cc3ccc(Cl)cc3Sc3ccc(F)cc32)CC1 (configuration not stated),76% (active)
15,COc1ccc(OC)c(NC(=O)C2(C)CCN2C(=O)Cc2ccccc2)c1 (configuration not stated),0.38%
16,Cc1cccc(NC(=O)CN2CCN(C(=O)C3CCN(C(=O)/C=C/c4ccccc4)CC3)CC2)c1C,-10.7%
17,CCCc1nc2c(c(=O)c3ccccc3n2C)c(=O)n1C1CCCCCC1,-44.1%
18,COC(=O)c1ccc2nc(-c3ccc(Cl)cc3)c(Cc3cccc(F)c3)n2c1,-38.1%
19,COc1cccc(-n2c(=S)[nH]c3c(oc4ccccc43)c2=O)c1,-22.9%
20,O=c1c([N+](=O)[O-])cccn1Cc1ccc(F)cc1Cl,56.1% (active)
21,COc1cc(Cl)c(C)cc1NC(=O)CSc1nnc(-c2ccco2)n1CC(C)C,12.4%
22,Cc1nc2cc(S(=O)(=O)C(F)(F)F)ccc2s1,2.35%

row,SMILES,inhibition
1,Cc1oc2c(c1C(=O)N1CCOCC1)C(=O)c1ccccc1C2=O,97.9% (active)
2,CN(C)CCNC(=O)c1cccc(-c2cnc3c(NC=O)cc(-c4cccc(C(F)(F)F)c4)cn23)c1,98.7% (active)
3,N#Cc1cccc(NC(=O)COC(=O)c2ccccc2C(=O)c2ccc(Cl)c([N+](=O)[O-])c2)c1,108% (active)
4,CC(C(=O)NC1CCS(=O)(=O)C1)N1C(=O)/C(=C/c2ccc(Cl)cc2)SC1=S (configuration not stated),-7.3%
5,CCN(CC)C(=O)C1CCCN(Cc2cccc(Cl)c2)C1 (configuration not stated),3.55%
6,CCCN(CC(=O)NC(=O)NC1CCCCC1)CC(=O)Nc1cc(Cl)ccc1Cl,32.9%
7,CN(C)CCCOc1ccc(-c2ccc3nccn3c2)cn1,-2.16%
8,S=C(NCCCc1ccccc1)Nc1ccc(Br)cc1,5.05%
9,CN(C)c1ccc(C2N(C)C(=O)c3ccccc3N2C)cc1 (configuration not stated),17.6%
10,CCC(C)Sc1nc2c(c(=O)[nH]c(=O)n2C)n1CC(O)COc1cccc2ccccc12 (configuration not stated),12.2%
11,Cc1nc2ccccc2nc1CC(O)(c1ccccc1)c1ccccc1,-1.32%
12,CSc1nnc(NC(=O)c2nc(S(=O)(=O)Cc3ccc(C)cc3)ncc2Cl)s1,103% (active)
13,COc1ccc(C2CC(c3cccc(OC)c3)=NN2c2ccc(S(N)(=O)=O)cc2)cc1 (configuration not stated),-21.8%
14,C=CC[n+]1c(-c2ccc(C)cc2)csc1NNC(=O)Nc1ccccc1,-6.81%
15,COC(C[C@@H]1O[C@@H]1C(=O)[C@@H](C)OCc1ccccc1)OC,7.4%
16,O=C(Nc1cccc([N+](=O)[O-])c1)N1CCc2ccccc2C1,-236%
17,COc1ccc2c(CN3CCN(S(=O)(=O)c4cccs4)CC3)cc(=O)oc2c1,0.03%
18,CN(Cc1ccccc1F)c1cc2c(c3c1ccn3C)C1CCC2O1 (configuration not stated),33.1%
19,COc1ccc2cc(C(=O)NCC3CCCO3)[nH]c2c1 (configuration not stated),-95.8%
20,COc1ccc(C2=NN(C(=O)c3ccccc3C(=O)O)C(c3ccccc3O)C2)cc1 (configuration not stated),-268%
21,Cc1occc1C(=O)N/N=C/c1ccc(-c2cccc([N+](=O)[O-])c2)o1,-11.9%
22,CN1CCc2ccccc2C1Cc1ccccc1NC(=O)c1sc2ccccc2c1Cl (configuration not stated),-137%

row,SMILES,inhibition
1,CCN1CCC(O)(/C=C/c2ccc(C)cc2)C(C(=O)/C=C/c2ccc(C)cc2)C1 (configuration not stated),97.7% (active)
2,CSc1ccc(-c2c(C#N)c(N)nc3c2c(C)nn3-c2ccccc2)cc1,76.2% (active)
3,COc1cccc(NC(=O)C2(C)CCN2Cc2ccccc2Cl)c1 (configuration not stated),12.9%
4,N/C(=N\OC(=O)c1ccc([N+](=O)[O-])cc1)c1ccccn1,5.67%
5,CC(C)Cc1nnc(NC(=O)CCC(=O)Nc2ccc3cn[nH]c3c2)s1,19.8%
6,CCOc1ccc2nc(/N=C/c3nc(-c4ccccc4)oc3O)sc2c1,-127%
7,COc1ccc(C(C)(NC(C)=O)c2nc(-c3ccc(S(C)(=O)=O)cc3)cs2)cc1 (configuration not stated),7.41%
8,CCS(=O)(=O)N1CCC(N2CCN(c3ccccc3)CC2)CC1,52% (active)
9,O=[N+]([O-])c1ccc(C=Nc2ccc(Cl)cc2Cl)s1,47.5%
10,COc1ccc(-c2nc3ccc(Br)cn3c2Cc2ccc(C)cc2)cc1OC,-58.2%
11,Cn1c(Cc2csc(N)n2)nnc1SC/C=C/c1ccccc1,-0.48%
12,CC(Oc1ccc(Br)cc1)C(=O)NC1CCCCCC1 (configuration not stated),-67%
13,COc1c(C)cc(C(=O)C2CCCN(S(=O)(=O)c3c(C)noc3C)C2)cc1C (configuration not stated),34.8%
14,Cc1ccc2c(Cl)c(C(=O)Nc3nn[nH]n3)sc2c1,-5.87%
15,Cc1ccc2cc(/C=N/Nc3ccc(C(=O)O)cc3)c(Cl)nc2c1,-255%
16,CCCNC(=O)N1CCN(C(=O)NCCC)CC1,7.21%
17,O=C1NCC(c2ccccc2)(c2ccccc2)C(=O)N1,-0.6%
18,CCCc1nc2c([nH]1)C(c1cccnc1)C(C#N)=C(N)O2 (configuration not stated),-0.33%
19,Cc1cc(C)cc(Oc2nc3c(C)cccn3c(=O)c2/C=C(\C#N)C(=O)NC2CCS(=O)(=O)C2)c1 (configuration not stated),61.6% (active)
20,CC1(c2nnc(Cc3ccccc3)o2)CC(c2ccccc2F)=NO1 (configuration not stated),7.03%
21,O=C(C=CC(=O)Nc1ccc(F)cc1F)Nc1ccc(F)cc1F,14.9%
22,CNC(=O)C1CC(=O)N(c2ccc(OCC(=O)Nc3ccccc3C)cc2)C1 (configuration not stated),-61.3%

row,SMILES,inhibition
1,Cc1nc(SCC(=O)Nc2cc(C)on2)c2c(C)c(C)sc2n1,73.6% (active)
2,CC(=O)Nc1cc(-c2ccccc2N(C)C)cn2c(-c3ccc(F)c(Cl)c3)cnc12,32%
3,COc1ccc(NC(=O)Cn2c(-c3ccc(OC)cc3)cn(-c3ccc(C)cc3)c2=O)cc1,-103%
4,O=C(NC1=CC(=O)c2ccccc2C1=O)c1ccccc1,106% (active)
5,OC(c1cc(Cl)cc(Cl)c1)c1ncc(-c2ccccc2C(F)(F)F)[nH]1 (configuration not stated),35.8%
6,CCc1nc2ccc(C(=O)N3CCC(O)(Cc4ccccc4)CC3)cn2c1N(C)C(=O)Cc1ccccc1,4.95%
7,Cc1cccn2c(=O)c(/C=C(\C#N)S(=O)(=O)c3ccc(Cl)cc3)c(N3CCC(C(N)=O)CC3)nc12,-3.35%
8,CC(=O)Nc1cccc(-c2cc3nc(NCc4cccnc4)n(C)c(=O)c3s2)c1,-27.3%
9,CCCNC(=O)C1(C)CCN(C(=O)c2cc(F)ccc2C)C1 (configuration not stated),-1.83%
10,CCCNC(=S)N1CCC(NC(=O)C23CC4CC(CC(C4)C2)C3)CC1,8.28%
11,Cc1nc2ccccc2c2oc(C(=O)NCCCN3CCC(C)CC3)cc12,-9.23%
12,CCN(CC)CCNC(=O)c1sc2ncn(CC(=O)Nc3ccc(C)c(Cl)c3)c(=O)c2c1C,87.1% (active)
13,COc1cnc(-c2ccccn2)nc1Oc1ccc(C(C)(C)C)cc1,-4.72%
14,CC(=O)c1cc(CN2CCC(C(=O)Nc3cccc(-c4cscn4)c3)CC2)cs1,2.3%
15,Cc1ccc(-c2nn(-c3ccccc3)cc2/C=C2\SC(=S)N(CCCCCC(=O)O)C2=O)o1,-22.9%
16,CC(C)(C)S(=O)N1Cc2cc(C(=O)NCCCN3CCOCC3)nc(-c3cccc(-c4cc5ccccc5o4)c3)c2[C@H]1CCO (some centres not stated),-6.92%
17,CCOC(=O)c1c(C)[nH]c2c1-c1ccccc1C(=O)C2=O,108% (active)
18,CCCc1nc2c3ccccc3ccn2c1Cc1ccccc1C(F)(F)F,-16%
19,CCOC(=O)C1=C(CN2CCc3ccccc32)NC(=O)NC1c1ccc(Cl)cc1 (configuration not stated),61.5% (active)
20,O=C(NCc1ccncc1)c1ccc(NS(=O)(=O)c2cccc([N+](=O)[O-])c2)cc1,-13.3%
21,Cc1cccc(NC(=O)Cn2cc(C(=O)c3ccco3)c3ccccc32)c1,8.59%
